IDE exosite FP – exo-site inhibitors of human IDE, primary screen, biochemical, fluorescence anisotropy, probe displacement | purified IDE, FL-6b probe fluorescence polarization; active compounds read low | z-score at 20 µM | hit rate 6.3% among 17,000 | AID 1259349, 2017;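 active = z-score of -3 or lower, meaning strong loss of probe binding signal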;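 note: His-tagged human IDE residues 42-1019 made in E. coli with 30 nM FL-6b probe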
Target sequence (P14735 42-1019 limits assumed): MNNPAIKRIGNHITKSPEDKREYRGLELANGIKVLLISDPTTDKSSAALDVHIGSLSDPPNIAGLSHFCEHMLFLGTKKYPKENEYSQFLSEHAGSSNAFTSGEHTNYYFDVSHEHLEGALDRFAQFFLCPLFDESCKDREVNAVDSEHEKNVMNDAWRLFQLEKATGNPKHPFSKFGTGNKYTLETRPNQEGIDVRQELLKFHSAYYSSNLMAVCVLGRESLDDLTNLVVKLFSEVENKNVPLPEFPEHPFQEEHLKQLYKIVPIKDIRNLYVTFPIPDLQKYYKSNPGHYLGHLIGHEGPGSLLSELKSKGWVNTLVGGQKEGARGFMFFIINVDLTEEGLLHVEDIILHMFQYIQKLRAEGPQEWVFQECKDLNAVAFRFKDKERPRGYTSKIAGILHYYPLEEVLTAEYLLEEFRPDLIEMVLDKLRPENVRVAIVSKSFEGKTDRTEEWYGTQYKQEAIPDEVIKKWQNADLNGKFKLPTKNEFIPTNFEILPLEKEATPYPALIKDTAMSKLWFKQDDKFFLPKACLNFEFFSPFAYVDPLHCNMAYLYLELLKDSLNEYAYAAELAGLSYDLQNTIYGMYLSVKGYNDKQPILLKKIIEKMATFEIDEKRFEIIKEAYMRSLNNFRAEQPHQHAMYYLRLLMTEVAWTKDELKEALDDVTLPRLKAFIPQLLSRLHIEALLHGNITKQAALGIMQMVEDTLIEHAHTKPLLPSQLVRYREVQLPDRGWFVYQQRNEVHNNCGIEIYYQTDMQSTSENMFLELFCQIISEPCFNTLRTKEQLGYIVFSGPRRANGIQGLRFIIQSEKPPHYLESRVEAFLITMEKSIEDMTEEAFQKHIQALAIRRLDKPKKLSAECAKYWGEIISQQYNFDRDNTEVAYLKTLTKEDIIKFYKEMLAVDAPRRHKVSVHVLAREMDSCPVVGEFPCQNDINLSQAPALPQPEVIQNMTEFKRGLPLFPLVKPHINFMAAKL
A number is an active result; – = inactive. Shown is part of a subset that was picked to be rich in hits.

SMILES | IDE exosite FP
Cc1ccccc1-c1ccc([C@H]2[C@@H](CO)N3CCCCN(C(=O)Cc4ccccn4)C[C@@H]23)cc1 | -5.7
Cc1ccccc1-c1ccc([C@@H]2[C@H]3CN(C(=O)Cc4ccccn4)CCCCN3[C@H]2CO)cc1 | -10.2
O=C(Cc1ccccn1)N1CCCCN2[C@H](CO)[C@H](c3ccc(-c4ccccc4)cc3)[C@@H]2C1 | –
O=C(Cc1ccccn1)N1CCCCN2[C@H](C1)[C@H](c1ccc(-c3ccccc3)cc1)[C@@H]2CO | –
COC(=O)[C@@H]1[C@@H](CO)[C@@H]2Cn3c(ccc(-c4ccc(F)cc4)c3=O)[C@H]1N2C(=O)c1ccccc1F | –
COc1cccc(CN2CC3(C2)[C@H](c2ccccc2)[C@H](CO)N3C(=O)Cc2ccccc2)c1 | –
O=C(Cc1ccccn1)N1CCCCN2[C@@H](CO)[C@H](c3ccc(-c4ccccc4)cc3)[C@@H]2C1 | –
Cc1ccccc1-c1ccc([C@H]2[C@H]3CN(C(=O)Cc4ccccn4)CCCCN3[C@H]2CO)cc1 | –
O=C(Cc1ccccn1)N1CCCCN2[C@H](CO)[C@@H](c3ccc(-c4ccc(F)cc4)cc3)[C@H]2C1 | –
CCCNC(=O)N1[C@@H]2Cn3c(ccc(-c4ccccc4OC)c3=O)[C@H]1[C@@H](C(=O)OC)[C@@H]2CO | –
O=C(Cc1ccccc1)N1CCCCN2[C@H](CO)[C@H](c3ccc(C#CC4(O)CCCC4)cc3)[C@@H]2C1 | –
N#Cc1cccc(-c2ccc([C@@H]3[C@@H](CO)N4CCCCN(C(=O)Cc5ccccc5)C[C@@H]34)cc2)c1 | –
COc1ccccc1CN1[C@H](CO)[C@H](c2ccccc2)C12CN(C(=O)Cc1ccccc1)C2 | –
O=C(Cc1ccccn1)N1CCCCN2[C@H](CO)[C@@H](c3ccc(-c4ccccc4)cc3)[C@H]2C1 | –
COc1ccccc1CN1[C@H](CO)[C@@H](c2ccccc2)C12CN(C(=O)Cc1ccccc1)C2 | –
N#Cc1cccc(-c2ccc([C@H]3[C@H]4CN(C(=O)Cc5ccccc5)CCCCN4[C@H]3CO)cc2)c1 | –
O=C1CNC[C@H]2[C@H](c3ccc(Br)cc3)[C@H](CO)N12 | –
O=C(Cc1ccccn1)N1CCCCN2[C@H](C1)[C@@H](c1ccc(-c3ccccc3F)cc1)[C@@H]2CO | -4.48

Bioassay records as filed in PubChem BioAssay.
